The panel holds about 83,000 compounds, 20% with a hit somewhere; the sample as a whole holds those more often.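 Cells were grown in 96-well plates and exposed to the test compound at a single concentration for 48 hours; results are reported as percent growth, with values below 10 considered active.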 Values without a mark were called inactive. The source made the active and inactive calls.

One assay deals with OVCAR-4 ovarian. Nature of the assay: NCI-60 one-dose screen, 48 h (100 = growth as untreated, 0 = no growth, -100 = all killed). Conditions: 10 µM unless noted.
Consider `COc1cc2c(cc1OCCCCn1c(-c3cccs3)nc3ccccc31)N=C[C@@H]1CCCN1C2=O`, for which the growth is -21.3% (active).
On the same count and under the same terms, with `COc1ccc(N(CC(=O)NCCC[Te]c2ccccc2)C(=O)CCSC2=C(C)C(=O)c3ccccc3C2=O)cc1` the figure was 20.2%.
Regarding `NC(=Nc1ccccc1)N[N+](=O)[O-]`, the growth is 96.5%.
Still for that read-out and setting: with `C[S+]1C=Cc2ccccc2C1c1ccc(Cl)cc1` (stereo not given) the figure was 66.5%; with `CC(C)[C@]12O[C@H]1[C@@H]1O[C@]13[C@]1(O[C@H]1C[C@H]1c4c(C(=O)c5ccccc5)oc(OC(=O)c5ccccc5)c4CC[C@@]13C)[C@@H]2O`, 21.3%; with `CN(C)CC(C(=O)Cc1ccccc1)c1ccccc1` (stereo not given), 91.7%.
Take `O=C1C=C2C(=CCOC2O)O1` (stereo not given): the growth was 25.4%.
Same read-out and setting: with `Clc1ccc(N2COOC3(OOC2)C2CC4CC(C2)CC3C4)cc1` the figure was 87.1%; with `Nc1ccc2c(c1)Cc1cc(Br)ccc1-2`, 99.9%; with `O=c1[nH]c2ccc([N+](=O)[O-])cc2c(=O)o1`, 98.8%.
On the same count and under the same terms, for `NC(=O)c1c(Br)n(C2OC(CO)C(O)C2O)c2ncnc(N)c12` (stereo not given) the value was 16.1%.
The same measure, in the same setting: with `Cc1cc(N(CCCl)CCCl)ccc1/C=N\NC(=O)c1ccncc1` the figure was 89.1%; with `CCCC(C)C1(CC)C(=O)NC(=O)N(C)C1=O` (stereo not given), 108%.
Turning to `CC(=O)c1ccc(C(=O)NCC2CCC3(CC2)OOC2(CCCCC2)OO3)cc1`, the growth is 75.4%.

The next assay has as its system SK-OV-3 ovarian. Described as above. To be noted: 10 µM unless noted.
Regarding `O=[As](O)(O)c1ccccc1[As](=O)(O)O`, the growth is 111%.
Regarding `Clc1ccc(COC(Cn2ccnc2)c2ccc(Cl)cc2Cl)cc1` (stereo not given), the growth is 91.2%.
The same measure, in the same setting: for `CN(C)C(=O)Oc1ccccc1` the value was 103%.
As for `CC[C@H](C)[C@H](NC(=O)C12C3C4C1C1C2C3C41NC(C)=O)C(=O)N(C)[C@H](C[C@@H](OC(C)=O)c1nc(C(=O)N[C@@H](Cc2ccccc2)C[C@H](C)C(=O)OC)cs1)C(C)C` (stereo not given in full), the growth is 48.5%.
On the same count and under the same terms, with `COc1ccc(C(=O)c2sc3nc4c(cc3c2N)N2CCC4CC2)cc1OC` the figure was 96.2%; with `CCC(CC)CC1(C)CC2(C)CCOC2OO1` (stereo not given), 111%.
As for `ClCCN(CCCl)c1ccc(/C=N\N=C\c2ccc(N(CCCl)CCCl)cc2)cc1`, the growth is 19.6%.
For the compound `CCOC(=O)C(Cc1ccc(N(CCCl)CCCl)cc1)NC(=O)C(CC(C)C)NC(C)=O` (stereo not given), the growth was 53.3%.
With `CNCc1cccnc1`, the growth was 106%.
For the compound `CCN(CCO)C(Cc1ccccc1)c1ccccc1` (stereo not given), the growth is 110%.
On the same count and under the same terms, with `C=CCc1cc2c(cc1OCC)OCO2` the figure was 80.3%; with `N#Cc1c(Br)n(C2OC(CO)C(O)C2O)c2ncnc(N)c12` (stereo not given), 78.3%; with `NC(=S)c1cn(C2OC(CO)C(O)C2O)c2ncnc(N)c12` (stereo not given), 17%.
For the compound `O=P(N1CC1)(N1CC1)N1CCc2ccccc21`, the growth was 111%.
The same measure, in the same setting: for `Oc1ccc2c3c1OC1[C@@H](O)CC[C@@]4(O)[C@@H](C2)N(CC2CCC2)CC[C@]314` (stereo not given in full) the value was 109%.
The same measure, in the same setting: for `COC(=O)[C@@]1(O)C[C@H]2O[C@]1(C)n1c3ccccc3c3c4c(c5c6ccccc6n2c5c31)C(=O)NC4` the value was -33.8% (active); for `ClCCN(CCCl)c1ccc(OCc2ccccc2)cc1`, 65.2%; for `N#CC1(C#N)C(c2ccc(N(CCCl)CCCl)cc2)OC23CCCCC2C1(C#N)C(=N)O3` (stereo not given), 96.8%.
The same measure, in the same setting: with `COC(=O)[C@@H](C)C[C@H](Cc1ccccc1)NC(=O)c1nc([C@@H](C[C@H](C(C)C)N(C)C(=O)[C@@H](NC(=O)[C@H]2CC(=O)CCN2C)C(C)C)OC(C)=O)sc1C(C)C` the figure was 29.1%; with `Nc1ccc2c(c1)oc1ccccc12`, 115%; with `CNC(=O)Oc1ccc(C(C)(C)C)cc1OC(=O)NC`, 88.4%.
Consider `COc1cc2c(cc1OCCCCn1c(-c3cccs3)nc3ccccc31)N=C[C@@H]1CCCN1C2=O`, for which the growth was 24.9%.
In the case of `CC[C@H](C)[C@H](NC(=O)C12C3C4C1C1C2C3C41NC)C(=O)N(C)[C@H](C[C@@H](OC(C)=O)c1nc(C(=O)N[C@@H](Cc2ccccc2)C[C@H](C)C(=O)OC)cs1)C(C)C` (stereo not given in full), the growth is 17.1%.
As for `COc1ccc(N(CC(=O)NCCC[Te]c2ccccc2)C(=O)CCSC2=C(C)C(=O)c3ccccc3C2=O)cc1`, the growth was -55.6% (active).
Take `NC(=Nc1ccccc1)N[N+](=O)[O-]`: the growth was 98.4%.
Same read-out and setting: with `C[S+]1C=Cc2ccccc2C1c1ccc(Cl)cc1` (stereo not given) the figure was 116%.
